Experimental data as given in PubChem BioAssay (EPA / NIEHS).
Results filed as inconclusive are left out. The source made the active and inactive calls. The calls were made as follows: active = hit-call score of the fitted dose curve at least 0.9, where 1 is the maximum; inconclusive = response in the unintended direction; inactive = score below 0.9.

Test: ATG_M_32_TRANS: Attagene TRANS-FACTORIAL HepG2 Assay for M32 Transcription Factor (Internal Marker) (AID 2282984)
Settings: HepG2 Attagene TRANS M32 internal marker reporter
Protocol: ATG_TRANS is a cell-based, multiplexed-readout assay that uses HepG2, a human liver cell line, with measurements taken at 24 hours after chemical dosing in a 24-well plate.ATG_M_32_TRANS is one of 30 assay component(s) measured or calculated from the ATG_TRANS assay. It is designed to make measurements of mRNA induction, a form of inducible reporter, as detected with fluorescence intensity signals by Reverse transcription polymerase chain reaction (RT-PCR) and Capillary electrophoresis technology.Data from the assay component ATG_M_32_TRANS was analyzed into 1 assay endpoint. This assay endpoint, ATG_M_32_TRANS, was analyzed in the positive analysis fitting direction relative to DMSO as the negative control and baseline of activity. Using a type of inducible reporter, measures of mRNA for gain-of-signal activity can be used to understand the background control at the transcription factor-level as they relate to the gene . Furthermore, this assay endpoint can be referred to as a secondary readout, because this assay has produced multiple assay endpoints where this one serves a background control function. To generalize the intended target to other relatable targets, this assay endpoint is annotated to the background measurement intended target family, where the subfamily is internal marker.
Human liver HepG2 cells are transiently transfected with multiple reporter transcription units (MRTUs) in 6-well plates using FuGene 6 reagent (Roche; 3 ml FuGene/1 mg DNA). The MRTU constructs are regulated by a cis-regulating element (promoter). […] A major difference between the CIS and TRANS system is that in CIS activities of endogenous TFs are measured, whereas the TRANS assay evaluates changes in activities of exogenous, chimeric NR-Gal4 proteins. […] At the end of 24 hour incubation, total RNA was isolated using TriZol reagent (Invitrogen). The isolated RNA is then reverse-transcribed using oligo(dT) primer and Mo-MLV reverse transcriptase (Invitrogen) with DNAse I (Ambion) treatment for 30 min. The one-tenth of the produced cDNA was amplified by PCR using Taq DNA polymerase (Invitrogen) and two reporter sequence-specific primers. The PCR products were fluorescently labeled by primer extension with 6-arboxyfluorescein (6-FAM) 5'-labeled reporter sequence-specific primer (2 min at 95 C, 20 s at 68 C and 10 min at 72 C) and these products were digested with 5U of HpaI (New England Biolabs) for 2h at 37 C. The fragments were purified using Qiaquick PCR columns (Qiagen), analyzed on an ABI 3130xL genetic analyzer (Applied Biosystems) with peak positions identified by using a set of X-rhodamine (ROX)-labeled MapMarker1000 molecular weight standards (BioVentures). The raw capillary electrophoresis data was processed using Attagraph software (Attagene).

Row | Compound | outcome
1 | CC(C)(C)C(O)/C(=C\c1ccc(Cl)cc1Cl)n1cncn1 (stereo not drawn) | inactive
2 | C#CCN1C(=O)COc2cc(F)c(N3C(=O)C4=C(CCCC4)C3=O)cc21 | inactive
3 | O=C(Nc1ccccc1)Nc1cnns1 | inactive
4 | CNC(=O)CSP(=S)(OC)OC | inactive
5 | CNC(=O)/C=C(\C)OP(=O)(OC)OC | inactive
6 | N#CN | inactive
7 | Clc1ccccc1-c1nnc(-c2ccccc2Cl)nn1 | inactive
8 | COP(=S)(OC)Oc1ccc([N+](=O)[O-])cc1 | inactive
9 | CCCN(CCOc1c(Cl)cc(Cl)cc1Cl)C(=O)n1ccnc1 | inactive
10 | CCC(C)(NC(=O)c1cc(Cl)c(C)c(Cl)c1)C(=O)CCl (stereo not drawn) | inactive
11 | COC(=O)c1ccccc1S(=O)(=O)NC(=O)Nc1nc(C)nc(OC)n1 | inactive
12 | CCN(CC)C(=O)SCc1ccc(Cl)cc1 | inactive
13 | CC1(C)C(C=C(Cl)Cl)C1C(=O)OC(C#N)c1ccc(F)c(Oc2ccccc2)c1 (stereo not drawn) | inactive
14 | CN1CSC(=S)N(C)C1 | inactive
15 | O=C1c2ccccc2C(=O)N1SC(Cl)(Cl)Cl | inactive
16 | O=S1OCC2C(CO1)C1(Cl)C(Cl)=C(Cl)C2(Cl)C1(Cl)Cl (stereo not drawn) | inactive
17 | COC(=O)c1ccccc1CS(=O)(=O)NC(=O)Nc1nc(OC)cc(OC)n1 | inactive
18 | CCOCN(C(=O)CCl)c1c(C)cccc1CC | inactive
19 | CC(C)(C)C(O)C(Oc1ccc(Cl)cc1)n1cncn1 (stereo not drawn) | inactive

Row | Compound | outcome
20 | Oc1ccc(Cl)cc1Cc1ccccc1 | inactive
21 | CC1(c2ccc(Oc3ccccc3)cc2)OC(=O)N(Nc2ccccc2)C1=O (stereo not drawn) | inactive
22 | O=[N+]([O-])c1c(Cl)c(Cl)c(Cl)c(Cl)c1Cl | inactive
23 | CCS(=O)(=O)c1cccnc1S(=O)(=O)NC(=O)Nc1nc(OC)cc(OC)n1 | inactive
24 | CCOC1Oc2ccc(OS(C)(=O)=O)cc2C1(C)C (stereo not drawn) | inactive
25 | COP(=O)(OC)OC=C(Cl)Cl | inactive
26 | O=C(O)COc1ccc(Cl)cc1Cl | inactive
27 | O=[N+]([O-])/N=C1\NCCN1Cc1ccc(Cl)nc1 | inactive
28 | COc1nn(CSP(=S)(OC)OC)c(=O)s1 | inactive
29 | CCCN(CCC)c1c([N+](=O)[O-])cc(C(F)(F)F)cc1[N+](=O)[O-] | inactive
30 | COP(=S)(OC)Oc1ccc(SC)c(C)c1 | inactive
31 | CC(C)OC(=O)Nc1cccc(Cl)c1 | inactive
32 | Oc1cc(Cl)ccc1Oc1ccc(Cl)cc1Cl | inactive
33 | [2H]C1([2H])[n+]2ccccc2-c2cccc[n+]2C1([2H])[2H] | inactive
34 | O=S(=O)(O)C(F)(F)C(F)(F)C(F)(F)C(F)(F)C(F)(F)C(F)(F)C(F)(F)C(F)(F)F | inactive
35 | OCCOc1ccccc1 | inactive
36 | Cc1[nH]c(=O)n(C(C)(C)C)c(=O)c1Cl | inactive
37 | O=C(O)C(F)(F)C(F)(F)C(F)(F)C(F)(F)C(F)(F)C(F)(F)C(F)(F)F | inactive
38 | ClC1C(Cl)C(Cl)C(Cl)C(Cl)C1Cl (stereo not drawn) | inactive
